From PubChem
Marburg entry inh: Marburg virus entry inhibition; Marburg virus pseudotyped entry inhibition, cell reporter; Potency, µM (series often up to 37.8 µM), for inactives: top-dose activity change, negative = inhibition, usual class: inhibitors; actives 1.8% (n = 300,000); calls by dose curve; tested in HEK293 cells
Lassa entry inh: blocks Lassa virus binding to or entry into cells; Potency, µM (highest dose often 37.9 µM), for the others: at the highest dose activity change, negative = inhibition, usual class: inhibitors; AID 540256; Lassa virus pseudotype entry inhibition, cell reporter; actives 1.2% (n = 300,000); calls by dose curve; tested in HEK293 cells; further: nearly all actives have a fitted effect of over 50% in size
VACV Venus inh: vaccinia inhibition (Venus reporter); Vaccinia virus Venus reporter expression, fluorescence; Potency, µM (titrated, usually from 36.5 µM), for the others: top-dose activity change, negative = inhibition, usual class: inhibitors; actives 0.46% (n = 330,000); AID 720580; calls by dose curve; tested in A549 cells; further: nearly all actives have a fitted effect of over 30% in size
VACV mCherry inh: vaccinia inhibition (mCherry reporter). actives 0.63% (n = 310,000). AID 720579. Vaccinia virus mCherry reporter infection, fluorescence. Potency, µM (series often up to 36.5 µM), for the others: at the highest dose activity change, negative = inhibition, hits mostly inhibitors; calls by dose curve; tested in A549 cells; further: nearly all actives have a fitted effect of over 35% in size
* marks the source's active call; other numbers are inactive results; [ ] = dose if it differs, or a comment. Hits are enriched below; roughly 2.5% of the tested compounds scored in any of these assays. On the % scale 0 is the no-effect control and ±100 the full control effect; potency means the concentration at half of the fitted maximal effect.

Screening O=C1[C@@H]2C=CC=CC2=NC(=S)N1CCN1CCC(=C(c2ccc(F)cc2)c2ccc(F)cc2)CC1 returned Marburg entry inh 13%.
Screening CCCN(CCC)CCNC(=O)c1cc2c(-c3ccc(Cl)cc3)nn(C)c2s1 returned Marburg entry inh 4µM*, Lassa entry inh 1%[46.1 µM], VACV Venus inh inconclusive and VACV mCherry inh inconclusive.
`CN(C)c1ccc(/C=N/NC(=O)c2ccccc2)cc1` gave Marburg entry inh -14%[46.1 µM], Lassa entry inh 10µM*, VACV Venus inh -21% and VACV mCherry inh -10%.
CC(=O)Nc1cc2ccccc2oc1=O was read as Marburg entry inh 1%[46.1 µM], Lassa entry inh 0%, VACV Venus inh -4% and VACV mCherry inh -1%.
For CN1c2ccccc2[C@@]2(O)C(=O)[C@@]1(C)[C@H]1Cc3ccccc3[C@H]12 the results were Marburg entry inh 0%[14.2 µM].
For O=C(Nc1nc(-c2ccc(F)cc2)cs1)C1CCN(C(=O)c2ccc(F)cc2)CC1 the results were Marburg entry inh 11µM*, Lassa entry inh -28%[46.1 µM], VACV Venus inh inconclusive and VACV mCherry inh inconclusive.
COc1cc2nc(N3CCCC(O)C3)c(CNCc3ccccc3F)cc2c(OC)c1OC (stereo not drawn) was read as VACV Venus inh 7% and VACV mCherry inh -12%.
Screening Oc1c(C(Nc2ccccn2)c2ccccc2F)ccc2cccnc12 (stereo not drawn) returned Lassa entry inh inconclusive, VACV Venus inh -2%[7.34 µM] and VACV mCherry inh -6%[7.34 µM].
COC(=O)c1c(C)oc2ccc(N(C(=O)c3ccncc3)S(=O)(=O)c3ccc(C)cc3)cc12 was read as Marburg entry inh 3.2µM*, Lassa entry inh -18%, VACV Venus inh inconclusive and VACV mCherry inh 10µM*.
C=CCn1nc([N+](=O)[O-])nc1Sc1cccc2cccnc12 was read as Marburg entry inh inconclusive, Lassa entry inh inconclusive, VACV Venus inh 8.9µM* and VACV mCherry inh 7.9µM*.
For O=C(NCCc1ccccc1)c1cccnc1 the results were Marburg entry inh 15%[46.1 µM], Lassa entry inh inconclusive, VACV Venus inh -1% and VACV mCherry inh -4%.
For O=[N+]([O-])c1cccc(C2NCC(c3ccccc3Cl)c3c2[nH]c2ccccc32)c1 (stereo not drawn) the results were Marburg entry inh inconclusive, Lassa entry inh 14µM*, VACV Venus inh -18% and VACV mCherry inh -6%.
C[C@@H]1CN=C(Nc2ccc(N(C)C)cc2)S1 was read as Marburg entry inh 8%.
`OCCN1CCN(Cc2ccc3c(c2)CN(Cc2ccc4ccccc4c2)CCO3)CC1` gave VACV Venus inh 10% and VACV mCherry inh -11%.
CCCC1(CCC)C(=O)NC(=NCc2ccccc2)NC1=O was read as Marburg entry inh inconclusive, Lassa entry inh 2%, VACV Venus inh 16µM* and VACV mCherry inh inconclusive.
For CCN(CC)S(=O)(=O)c1cccc(NC(=O)CN(C)Cc2cccc(OC)c2)c1 the results were Marburg entry inh 23µM*, Lassa entry inh 11µM*, VACV Venus inh -16% and VACV mCherry inh -11%.
COc1ccc(N(C(=O)c2snc(C(N)=O)c2N)C(C(=O)NCc2ccccc2)c2ccc(O)cc2)cc1 (stereo not drawn) was read as Marburg entry inh -14%, Lassa entry inh 0.73µM*, VACV Venus inh -12% and VACV mCherry inh -1%.
Screening Cc1cc(O)cc(C)c1C=Cc1cncc(C(=O)OC(C)(C)C)c1 returned Lassa entry inh 0.79µM*.
`CCCCOc1ccc(CCN)cc1Cl` gave Marburg entry inh inconclusive, Lassa entry inh 6%, VACV Venus inh -6% and VACV mCherry inh -17%.
For CC[C@]12c3[nH]c4ccc(Cl)cc4c3CCN1C(=O)[C@@H](CC(=O)NCC13CC4CC(CC(C4)C1)C3)C[C@@H]2C(=O)N1CCN(C(=O)C2CC2)CC1 the results were VACV Venus inh 10µM* and VACV mCherry inh -20%.
`O=C(Nc1nnc(Cc2ccccc2)s1)C1CCN(C(=O)c2cccs2)CC1` gave VACV Venus inh -21% and VACV mCherry inh -14%.
For COc1ccc(-c2ccc(C(=O)N3CCc4c(cnc(C)c4CNS(=O)(=O)N(C)C)C3)o2)cc1 the results were VACV Venus inh -7% and VACV mCherry inh -15%.
COc1ccc(C(=O)c2sc(Nc3ccccc3)c(C(=O)Nc3ccc(OC)c(OC)c3)c2N)cc1 was read as Marburg entry inh 1%, Lassa entry inh -23%, VACV Venus inh -22% and VACV mCherry inh -30%.
NC(=O)Cc1ccccc1Oc1nccc(-c2c(-c3ccc(F)cc3)ncn2C2CCNCC2)n1 was read as Lassa entry inh -16%.
Screening Cc1cccc2c(N3CCCC3)nc(CNS(=O)(=O)c3ccc4ccccc4c3)nc12 returned VACV Venus inh 8% and VACV mCherry inh -13%.
`COc1ccccc1N1CCN(C(=O)c2ccc(C(C)(C)C)cc2)CC1` gave Marburg entry inh -29%, Lassa entry inh -12%, VACV Venus inh 10µM* and VACV mCherry inh 11µM*.
`C[C@@H]1C[C@@H]([C@H](O)CC2CC(=O)NC(=O)C2)C(=O)[C@@H](C)C1` gave VACV Venus inh 0.28µM* and VACV mCherry inh 0.32µM*.
Screening COc1cc(OC)c(OC)cc1/C=N/NC(=O)c1cc(-c2cccn2C)n[nH]1 returned Marburg entry inh -9% and Lassa entry inh -6%.
Screening CCCCCCCCCC[n+]1ccc(/C=C/c2c(C)[nH]c3ccccc23)c2ccccc21 returned VACV Venus inh inactive and VACV mCherry inh inactive.
For C#CCN(C[C@@H]1[C@@H](OC(=O)Nc2cccs2)[C@@H](OC(=O)Nc2cccs2)Cn2c(=O)ccc(=O)n21)S(=O)(=O)c1ccc(C)cc1 the results were VACV Venus inh 8.9µM* and VACV mCherry inh inconclusive.
Screening C#CCNc1ccc2c(c1)OC[C@H](C)NS2(=O)=O returned Lassa entry inh 13%[46.1 µM].
For CN(c1ccccc1)S(=O)(=O)c1cccc(NC(=O)CSc2nnc(N)s2)c1 the results were Marburg entry inh 18µM*, Lassa entry inh inconclusive, VACV Venus inh -19% and VACV mCherry inh inconclusive.
`Clc1cccc[n+]1CCCCCC[n+]1ccccc1Cl` gave VACV Venus inh -5% and VACV mCherry inh -9%.
`Cc1cc(C)c2cc3c(N)c(C(=O)N4CCc5ccccc5C4)sc3nc2c1` gave Marburg entry inh 0%, Lassa entry inh 6%, VACV Venus inh -9% and VACV mCherry inh -7%.
Screening CCC(C(=O)OCC(=O)Nc1ccc(Cl)c(S(=O)(=O)N(C)C)c1)c1ccccc1 (stereo not drawn) returned Marburg entry inh 11µM*, Lassa entry inh inconclusive, VACV Venus inh -35% and VACV mCherry inh -19%.
`COc1ccc2ccccc2c1CN1CCOc2ccc(CN3CCN(CCO)CC3)cc2C1` gave VACV Venus inh -7% and VACV mCherry inh -10%.
COC(=O)c1nn(-c2ccc3c(c2)OCO3)cc1O was read as Marburg entry inh -12% and Lassa entry inh inconclusive.
`CC(C)c1ccc(/C=C/C(=O)NCCCc2ccccc2)cc1` gave Marburg entry inh 5%, Lassa entry inh 9%, VACV Venus inh -7% and VACV mCherry inh -15%.
